This note sets out measurements from PubChem BioAssay (Tox21).

Assay [1] can be described thus: qHTS assay to identify small molecule agonists of the hypoxia (HIF-1) signaling pathway - cell viability counter screen (AID 1224844; calls by dose curve; further: nearly all actives have a fitted effect of over 50% in size; further: potency means the concentration at half of the fitted maximal effect). In outline:
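HRE-bla ME-180 cells in medium with 0.5% dialyzed FBS were preincubated 5 hrs at 37C, exposed to compounds for 17 hrs, then viability was read as CellTiter-Glo luminescence after 30 min at room temperature, in the reporter wells.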

Assay [2] is described as follows: qHTS assay to identify small molecule agonists of H2AX (AID 1224845; active means well fitted activation curve with a large enough effect in the signal ratio in the repeat runs, not every such curve was filed as active; the % refers to the signal ratio; further: potency means the concentration at half of the fitted maximal effect). In outline: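 Wild-type CHO-K1 cells plated overnight, then exposed 3 hr at 37C to compounds at 15 concentrations (0.76% DMSO). Lysed, then HTRF anti-pH2AX(S139)-cryptate/anti-H2AX-d2 detection after 24 hr at room temperature; emissions 665 and 620 nm.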
(In general: Quantitative high-throughput screening tests each substance at several concentrations.)

The nature of assay [3]: qHTS assay to identify small molecule agonists of H2AX - cell viability counter screen (AID 1224847; calls by dose curve; further: nearly all actives have a fitted effect of over 30% in size; further: potency means the concentration at half of the fitted maximal effect). In outline: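 After overnight plating of 1000 CHO-K1 cells per well, a 15-concentration compound series was applied for 3 hr at 37C. Luminescence from CellTiter-Glo, read following 30 min at room temperature, reflected cell viability.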
The nature of assay [4]: qHTS assay to identify small molecule antagonists of the estrogen related receptor (ERR) signaling pathway from Tox21 library (AID 1224848). Further: potency means the concentration at half of the fitted maximal effect; nearly all actives have a fitted effect of over 50% in size. A digest of the protocol:
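Screening used an ERR reporter line supplied by NTP, exposed for 18 h at 37 C to library compounds delivered in DMSO. Signal was luciferase luminescence developed with ONE-Glo at room temperature for 30 min.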

Assay [5] can be described thus: qHTS assay to identify small molecule agonists of the estrogen related receptor (ERR) signaling pathway from Tox21 library (AID 1224849; calls by dose curve; further: on the % scale 0 is the no-effect control and ±100 the full control effect; nearly all actives have a fitted effect of over 15% in size). To be noted: ERR reporter cell line, ONE-Glo luciferase, 18 h. A digest of the protocol: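 ERR reporter cell line (NTP) seeded, rested 6 h at 37 C/5% CO2, then pinned with Tox21 compounds in DMSO. After 18 h at 37 C, ONE-Glo luciferase luminescence was read following 30 min at room temperature.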

The nature of assay [6]: qHTS RealTime-Glo MT Cell Viability Assay in HepG2 cells - 24 hour (AID 1224867). Further: nearly all actives have a fitted effect of over 50% in size. Further: potency means the concentration at half of the fitted maximal effect. A digest of the protocol: (§1)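 HepG2 suspension premixed with RealTime-Glo reagents is plated at 600 cells per well and left 5 h at 37 C/5% CO2. Compounds in DMSO then go in, and bioluminescence reflecting viable cell number is recorded over 40 h.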
Assay [7] is described as follows: A CellTox Green Cytotoxicity Assay to monitor cytotoxicity in HEK293 cells - 0 hour (AID 1224869). Further: on the % scale 0 is the no-effect control and ±100 the full control effect; nearly all actives have a fitted effect of over 50% in size. In outline:
(§2)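 HEK293 cells premixed with CellTox Green dye were seeded at 600 cells/well and left 5 h at 37 C/5% CO2 before pin transfer of 23 nL compound in DMSO. Fluorescence from dye bound to dead-cell DNA was read during 40 h treatment.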

Assay [8] is described as follows: A CellTox Green Cytotoxicity Assay to monitor cytotoxicity in HEK293 cells - 40 hour (AID 1224871). Further: nearly all actives have a fitted effect of over 45% in size. Further: potency means the concentration at half of the fitted maximal effect. A digest of the protocol: as §2
Assay [9] can be described thus: qHTS RealTime-Glo MT Cell Viability Assay in HepG2 cells - 8 hour (AID 1224873). Further: nearly all actives have a fitted effect of over 55% in size. Further: potency means the concentration at half of the fitted maximal effect. A digest of the protocol:
(§3)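 HepG2 cells mixed with RealTime-Glo MT reagents (NanoLuc plus cell-permeant prosubstrate) were seeded at 600 cells/well, incubated 5 h at 37 C/5% CO2, then pinned with compounds in DMSO; nonlytic luminescence tracked viability during 40 h treatment.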

Assay [10] in a line: A CellTox Green Cytotoxicity Assay to monitor cytotoxicity in HEK293 cells - 24 hour (AID 1224875). Further: nearly all actives have a fitted effect of over 45% in size. Further: potency means the concentration at half of the fitted maximal effect. On activity change: on the % scale 0 is the no-effect control and ±100 the full control effect. In outline: as §2
Assay [11] can be described thus: A CellTox Green Cytotoxicity Assay to monitor cytotoxicity in HepG2 cells - 16 hour (AID 1224876). Further: nearly all actives have a fitted effect of over 45% in size. Further: potency means the concentration at half of the fitted maximal effect. A digest of the protocol: (§4)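 HepG2 cells were seeded together with the CellTox Green dye at 600 cells/well, left 5 h at 37 C/5% CO2, then given compounds in DMSO. Fluorescence from dye bound to dead-cell DNA was read repeatedly over 40 h of treatment at 37 C.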
Assay [12] is described as follows: qHTS RealTime-Glo MT Cell Viability Assay in HepG2 cells - 32 hour (AID 1224877). Further: nearly all actives have a fitted effect of over 55% in size. Further: potency means the concentration at half of the fitted maximal effect. A digest of the protocol:
as §1

Assay [13] in a line: A CellTox Green Cytotoxicity Assay to monitor cytotoxicity in HepG2 cells - 24 hour (AID 1224878). Further: nearly all actives have a fitted effect of over 45% in size. Further: potency means the concentration at half of the fitted maximal effect. On Cytotoxicity: on the % scale 0 is the no-effect control and ±100 the full control effect. In outline:
as §4

Assay [14] can be described thus: A CellTox Green Cytotoxicity Assay to monitor cytotoxicity in HepG2 cells - 40 hour (AID 1224879). Further: nearly all actives have a fitted effect of over 40% in size. Further: potency means the concentration at half of the fitted maximal effect. In outline:
as §4

Assay [15] is described as follows: qHTS RealTime-Glo MT Cell Viability Assay in HEK293 cells - 0 hour (AID 1224880). In outline:
(§5)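 HEK293 cells mixed with RealTime-Glo reagents (NanoLuc plus cell-permeant prosubstrate) at 600 cells/well, preincubated 5 h at 37 C/5% CO2, then given 23 nL compound in DMSO. Nonlytic luminescence from viable cells was read at 0, 8, 16, 24, 32 and 40 h.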

A short description of assay [16]: qHTS assay to identify small molecule agonists of the hypoxia (HIF-1) signaling pathway (AID 1224846; active means well fitted activation curve with a large enough effect in the signal ratio in the repeat runs, not every such curve was filed as active; the % refers to the signal ratio; further: on the % scale 0 is the no-effect control and ±100 the full control effect). A digest of the protocol: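 HRE-bla ME-180 cells (beta-lactamase reporter under hypoxia response element) were plated at 2,000 cells/well in medium with 0.5% dialyzed FBS, rested 5 hrs, then given compounds in DMSO for 17 hrs at 37C, 5% CO2. Reporter induction was read with CCF4-AM FRET substrate.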

A short description of assay [17]: qHTS RealTime-Glo MT Cell Viability Assay in HEK293 cells - 32 hour (AID 1224868). Further: nearly all actives have a fitted effect of over 50% in size. Further: potency means the concentration at half of the fitted maximal effect. In outline:
(§6)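 Reads taken at 0, 8, 16, 24, 32 and 40 h from the same wells. HEK293 cells (600/well) carried RealTime-Glo reagents from seeding, with compound added after a 5 h settle at 37 C.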

The nature of assay [18]: qHTS RealTime-Glo MT Cell Viability Assay in HEK293 cells - 16 hour (AID 1224872). Further: nearly all actives have a fitted effect of over 50% in size. Further: potency means the concentration at half of the fitted maximal effect. In outline: as §6
A short description of assay [19]: qHTS RealTime-Glo MT Cell Viability Assay in HEK293 cells - 40 hour (AID 1224874). Further: nearly all actives have a fitted effect of over 50% in size. Further: potency means the concentration at half of the fitted maximal effect. On max response: on the % scale 0 is the no-effect control and ±100 the full control effect. Particulars: RealTime-Glo luminescence; max response: stronger effect = lower value. In outline:
as §5

A short description of assay [20]: qHTS RealTime-Glo MT Cell Viability Assay in HepG2 cells - 40 hour (AID 1224870). Further: nearly all actives have a fitted effect of over 50% in size. Further: potency means the concentration at half of the fitted maximal effect. A digest of the protocol:
as §3

“And” between values parts separate entries of the source, which are not always exact repeats. Identical values can stand only once. Results filed as inconclusive are left out. A structure can be active in one record and inactive in another. The source made the active and inactive calls. Unless noted, the call rests on the fitted dose curve; in most records, active means well fitted curve in the direction sought with a large enough effect in the repeat runs; inconclusive means weak or mixed curves; inactive means no such curve, though single readings can be large; an effect the other way counts as inactive or inconclusive.

In the case of `CC(C)(O)c1ccc(CNC(=O)c2cccnc2Oc2ccc3nonc3c2)cc1`, the Potency entry in assay [1], in [2], in [3], in [6], in [7] and in [8] was “inactive” throughout. Moreover, the Potency entry in [9], in [10], in assay [11], in assay [12], in assay [13] and in assay [14] was “inactive” in each case. Also, the Potency entry in assay [15] is “inactive”. In addition, in assay [4], the Potency is 54.5 µM (active). For the same compound, in [5] (at 92.4 µM (top of the series) unless noted), the activity change, positive = activation is -39.3% (inactive).

For the compound `CC1=C(CC=O)C(C)(C)CCC1`, the Potency entry in assay [1], in assay [2], in assay [6], in assay [17], in assay [7] and in assay [8] was “inactive” each time. Besides, the Potency result in [18], in assay [9], in assay [10], in [11], in assay [13] and in assay [14] was “inactive” in each case. For the same compound, the compound was called inactive in assay [16]. Besides, in assay [19], the max response was -9.82% (inactive).

In the case of `Brc1cc(Br)c(Oc2cc(Br)c(Br)cc2Br)cc1Br`, the Potency in assay [1] was 21.3 µM (active). Further, the Potency result in assay [2], in assay [3], in assay [6], in [7], in assay [20] and in assay [8] was “inactive” in each case. For the same compound, the Potency result in assay [18], in [9], in [10], in [12], in assay [13] and in assay [14] was “inactive” throughout. Moreover, the Potency entry in assay [15] was “inactive”. For the same compound, the result in [16] was inactive. Further, the max response in assay [19] was -1.98% (inactive).

In the case of `Nc1ncnc2c1ncn2[C@H]1CC[C@@H](CO)O1`, the Potency result in assay [1], in assay [2], in assay [6], in assay [7], in assay [8] and in assay [18] was “inactive” in each case. For the same compound, the Potency result in [9], in assay [10], in assay [11], in [12], in [13] and in [14] was “inactive” throughout. For the same compound, the Potency entry in [15] is “inactive”. Further, the compound was called inactive in assay [16]. Further, in assay [19], the max response is 18.9% (inactive).

Regarding `C[C@]12CC[C@@H]3c4ccc(O)cc4CC[C@H]3[C@@H]1CC[C@@H]2OC(=O)CCC1CCCC1`, the Potency result in [1], in assay [7], in assay [20] and in assay [15] was “inactive” each time. Moreover, the compound was classed as inactive in assay [16]. The Potency is 56.6 µM (active) in [3]; 54.5 µM (active) in assay [4]; 49 µM (active) and inactive in assay [6]; 43.6 µM (active) in [17]; 54.9 µM (active) in assay [8]; 49 µM (active) in assay [18]. The Potency in assay [9] is 49 µM (active) and inactive; in [19], 43.6 µM (active); in assay [10] it was 54.9 µM (active); in assay [11], 49 µM (active) and 19 µM (active); in assay [12], 54.9 µM (active) and inactive; in assay [13] it was 49 µM (active) and 23.9 µM (active). The Potency in assay [14] was 54.9 µM (active) and 26.8 µM (active). Besides, the activity change, positive = activation is -30% (inactive) in assay [5] (at 42.5 µM (top of the series)) and -67.7% (inactive) in assay [5] (at 92.4 µM (top of the series)).

Take `COc1cc(Nc2c(C#N)cnc3cc(OCCCN4CCN(C)CC4)c(OC)cc23)c(Cl)cc1Cl`: the Potency entry in assay [1], in [7] and in [15] was “inactive” each time. The Potency in assay [2] is 7.8 µM (active); in [3], 55.2 µM (active); in assay [20], 23.9 µM (active); in assay [18], 19 µM (active); in assay [19] it was 7.56 µM (active); in assay [10], 21.3 µM (active). In addition, the Potency in assay [11] is 23.9 µM (active); in [13] it was 16.9 µM (active); in assay [14] it was 9.52 µM (active).

`CCC(C)COC(=O)CC(C)C` (stereo unspecified): the figures for the Potency in assay [1], in assay [13] and in assay [14] were 19.5 µM (active), 54.9 µM (active) and 49 µM (active), respectively. Moreover, the Potency entry in assay [2], in assay [3], in assay [6], in [17], in assay [7] and in [20] was “inactive” in each case. The Potency entry in [8], in [18], in [9], in assay [10], in assay [12] and in assay [15] was “inactive” throughout.

Turning to `OC(CCN1CCCC1)(c1ccccc1)C1CCCCC1` (stereo unspecified), the Potency result in [1], in assay [2], in assay [3], in assay [6], in [7] and in assay [20] was “inactive” each time. Moreover, the Potency result in [18], in assay [9], in [10], in [11], in assay [13] and in [14] was “inactive” each time. Besides, in [15], the Potency result is “inactive”. Besides, in assay [19], the max response was -3.9% (inactive).
